# Measurements as given in PubChem BioAssay.
# Values joined by “and” are separate entries in the source; they are usually repeats but may differ in a detail not shown here. Equal values may be shown once. Active and inactive are the calls of the source. Unless noted, the rule behind the calls is not given here.
# Columns and labels:
# [1] = LFS_MB_1R medulloblastoma cell growth inhibition, synergistic combos for chromothripsis tumors, cisplatin or BGB combos (AID 1671452; in the data active = inhibition above about 80%;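 note: cells exposed for 96 hours before readout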); conditions: LFS_MB_1R medulloblastoma cells, stronger effect = higher value
# [2] = CRL2098 osteosarcoma cell growth inhibition, synergistic combos for chromothripsis tumors, BGB or cisplatin IC20 combos (AID 1671454; in the data active = inhibition above about 80%;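 note: cells exposed for 96 h before readout; 0% = vehicle DMSO and 100% = killing by high DMSO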); conditions: CRL2098 osteosarcoma cells, drug combinations, stronger effect = higher value
# [3] = HD-MB03 medulloblastoma cell growth inhibition, synergistic combos for chromothripsis tumors, BGB or cisplatin IC20 combos (AID 1671455; in the data active = inhibition above about 83%;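 note: 0% = vehicle DMSO and 100% = high DMSO as cytotoxic control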); conditions: HD-MB03 medulloblastoma cells, stronger effect = higher value
# [4] = UWB1.289 ovarian carcinoma cell growth inhibition, synergistic combos for chromothripsis tumors, BGB or cisplatin combos (AID 1671456; in the data active = inhibition above about 80%;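 note: cells exposed to compound for four days; 0% = vehicle DMSO and 100% = killing by high DMSO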); conditions: UWB1.289 ovarian carcinoma cells, stronger effect = higher value
# [5] = LFS_MB_2R medulloblastoma cell growth inhibition, synergistic combos for chromothripsis tumors, cisplatin combos (AID 1671457; in the data active = inhibition above about 80%;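 note: cells exposed to compound for four days before readout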); conditions: LFS_MB_2R medulloblastoma cells, stronger effect = higher value
# [6] = UWB1.289_BRCA1 ovarian cancer growth, cell-based, BGB or cisplatin combinations (AID 1671459; in the data active = inhibition above about 80%); conditions: UWB1.289 BRCA1 ovarian carcinoma, drug combinations, stronger effect = higher value
# [7] = human astrocyte viability loss, single and combined drugs, cytotoxicity control for chromothriptic childhood tumor combination screen, cell-based, BGB or cisplatin IC20 combos (AID 1671460; in the data active = inhibition above about 80%;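 note: cells exposed to compounds for 96 hours before viability readout; 0% = vehicle and 100% = killing control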); conditions: Human astrocytes, drug combinations, stronger effect = higher value
# [8] = growth inhibition of CRL1545 osteosarcoma cells, cell-based, cisplatin and BGB IC20 combos (AID 1671464; in the data active = inhibition above about 80%;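 note: cells exposed to compound for 96 hours before readout; 0% = vehicle DMSO and 100% = high DMSO killing control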); conditions: stronger effect = higher value
# [9] = circadian clock period modulators, cell-based, LOPAC library, luminescence reporter (AID 2774); conditions: circadian reporter cells, at 7 µM, actives lie on both sides;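 note: values are relative to mean of DMSO wells on each plate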
# [10] = hESC survival regulators, cell-based (AID 493140); conditions: human embryonic stem cell survival screen; stronger effect = higher value;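 note: cells exposed to compounds for four days before counting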
# [11] = liver-stage malaria parasite growth inhibition, primary screen, cell-based, HepG2, luciferase luminescence, HepG2 viability (AID 624349; in the data active = parasite load remaining mostly below about 12%, no sharp cut-off; inactive = mostly above about 10%;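 note: 100% = mean of DMSO negative control wells on the same plate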); conditions: P. berghei liver stage in HepG2, luciferase luminescence, concentration not given here; parasite load remaining: stronger effect = lower value; viability: measured here: HepG2 viability without parasites
# [12] = test system: Hepatitis C virus NS3 helicase; experiment: HCV NS3 helicase inhibitors, primary screen, biochemical, fluorescence polarization, LOPAC1280 library (AID 687035; in the data active = inhibition above about 37%); conditions: Purified HCV NS3 helicase, Cy5-dT15 ssDNA binding fluorescence polarization; stronger effect = higher value; concentration not given here
# [13] = Cy5 fluorescence quenching or enhancement artefacts, artefact control for HCV NS3 helicase inhibitor project, biochemical, LOPAC1280 (AID 687037); conditions: Cy5-DNA-NS3h complex fluorescence interference counterscreen
# [14] = phospholipid biosynthesis inhibitors in animal cells, primary screen, cell-based, LOPAC library, screen 4 (AID 1347384); conditions: phospholipid biosynthesis inhibition screen, at 10 µM
# [15] = target: NAD(+) hydrolase SARM1 (Homo sapiens) (UniProt Q6SZW1); experiment: SARM1 TIR NADase inhibitors, cell lysate, NAD-Glo luminescence (AID 1508614;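 active = compound whose remaining NAD level is above about 45 nM, limit read from the data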;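 note: higher remaining NAD means stronger inhibition of SARM1 NADase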); conditions: SAM-TIR HEK293T lysate NADase, at 1 µM, stronger effect = higher value
# Sequence of NAD(+) hydrolase SARM1 (Homo sapiens) (Q6SZW1 whole entry, looked up, the tested form may be a part): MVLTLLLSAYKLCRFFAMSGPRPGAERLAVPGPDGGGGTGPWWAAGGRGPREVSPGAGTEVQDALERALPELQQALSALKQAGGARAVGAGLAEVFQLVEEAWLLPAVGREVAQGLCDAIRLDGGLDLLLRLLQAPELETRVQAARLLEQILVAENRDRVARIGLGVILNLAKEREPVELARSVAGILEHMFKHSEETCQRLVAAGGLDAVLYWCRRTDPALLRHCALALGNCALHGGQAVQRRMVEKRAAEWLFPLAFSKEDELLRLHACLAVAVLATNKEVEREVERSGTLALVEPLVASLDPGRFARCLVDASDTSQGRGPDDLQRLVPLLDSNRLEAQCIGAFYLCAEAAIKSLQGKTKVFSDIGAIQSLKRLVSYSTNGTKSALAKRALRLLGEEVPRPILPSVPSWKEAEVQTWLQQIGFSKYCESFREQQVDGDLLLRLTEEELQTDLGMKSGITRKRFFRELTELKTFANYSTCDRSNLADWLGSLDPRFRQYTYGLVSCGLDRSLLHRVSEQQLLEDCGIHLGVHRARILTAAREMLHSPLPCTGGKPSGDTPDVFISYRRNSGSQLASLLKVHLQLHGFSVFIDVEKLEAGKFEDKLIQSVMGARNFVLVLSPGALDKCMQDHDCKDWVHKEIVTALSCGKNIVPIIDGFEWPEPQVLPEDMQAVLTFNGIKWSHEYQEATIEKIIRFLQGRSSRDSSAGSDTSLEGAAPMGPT
# [16] = target: Mitogen-activated protein kinase 7 (Homo sapiens) (UniProt Q13164); experiment: ERK5 transactivation activators in reporter cells, primary screen, cell-based, HTS (AID 1508626;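 active = luciferase signal above three times the same-plate solvent-only control wells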;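 note: luciferase driven by Gal4-ERK5 fusion binding five Gal4 sites before minimal TATA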); conditions: HeLa Gal4-ERK5 transactivation, 18 h, at 5 µM, stronger effect = higher value
# Sequence of Mitogen-activated protein kinase 7 (Homo sapiens) (Q13164 whole entry, looked up, the tested form may be a part): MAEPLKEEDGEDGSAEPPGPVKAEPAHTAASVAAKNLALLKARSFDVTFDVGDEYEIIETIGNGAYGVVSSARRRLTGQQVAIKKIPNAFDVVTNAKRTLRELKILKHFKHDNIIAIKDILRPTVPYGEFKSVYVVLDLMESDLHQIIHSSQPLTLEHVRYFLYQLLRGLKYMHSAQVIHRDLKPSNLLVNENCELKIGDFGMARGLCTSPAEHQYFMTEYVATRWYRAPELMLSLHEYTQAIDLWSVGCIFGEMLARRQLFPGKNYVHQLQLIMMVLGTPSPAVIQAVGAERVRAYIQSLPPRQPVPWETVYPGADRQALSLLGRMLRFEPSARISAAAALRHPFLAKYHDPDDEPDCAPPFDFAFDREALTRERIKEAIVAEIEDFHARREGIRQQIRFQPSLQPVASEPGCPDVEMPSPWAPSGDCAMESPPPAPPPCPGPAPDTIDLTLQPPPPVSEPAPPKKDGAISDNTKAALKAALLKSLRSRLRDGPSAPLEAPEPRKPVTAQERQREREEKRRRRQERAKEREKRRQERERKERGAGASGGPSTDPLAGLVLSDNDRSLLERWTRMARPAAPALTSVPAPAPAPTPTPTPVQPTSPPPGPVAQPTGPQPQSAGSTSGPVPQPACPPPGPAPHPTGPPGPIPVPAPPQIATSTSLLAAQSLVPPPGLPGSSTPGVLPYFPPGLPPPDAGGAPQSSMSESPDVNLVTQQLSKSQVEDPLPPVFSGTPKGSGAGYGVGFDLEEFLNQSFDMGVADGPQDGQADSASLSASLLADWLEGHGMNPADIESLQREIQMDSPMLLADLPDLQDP
# [17] = viability rescue of complex I mutant cybrids, primary screen, cell-based, galactose medium, ATP luminescence (AID 1645843;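 active = z-score of at least 1.8 in each of two replicates, scored against plate mean and spread of sample wells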;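 note: positive z means more ATP and so rescue of galactose-driven cybrid death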); conditions: complex I mutant cybrid cells, 72 h, stronger effect = higher value
# [18] = kinase inhibitors against Plasmodium liver-stage infection, cell-based, known kinase inhibitor set, luminescence, hepatoma host viability (AID 624392); conditions: Plasmodium liver stage in hepatoma cells, luciferase luminescence, concentration not given here; liver cell % of control: measured here: host liver cell viability; parasite % of control: stronger effect = lower value;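 note: infected cells incubated roughly two days before readout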
# [19] = target: Tyrosine-protein kinase ABL1 (Homo sapiens) (UniProt P00519); experiment: PubChem AID 493040; conditions: kinase panel binding, pKi
# Sequence of Tyrosine-protein kinase ABL1 (Homo sapiens) (P00519 whole entry, looked up): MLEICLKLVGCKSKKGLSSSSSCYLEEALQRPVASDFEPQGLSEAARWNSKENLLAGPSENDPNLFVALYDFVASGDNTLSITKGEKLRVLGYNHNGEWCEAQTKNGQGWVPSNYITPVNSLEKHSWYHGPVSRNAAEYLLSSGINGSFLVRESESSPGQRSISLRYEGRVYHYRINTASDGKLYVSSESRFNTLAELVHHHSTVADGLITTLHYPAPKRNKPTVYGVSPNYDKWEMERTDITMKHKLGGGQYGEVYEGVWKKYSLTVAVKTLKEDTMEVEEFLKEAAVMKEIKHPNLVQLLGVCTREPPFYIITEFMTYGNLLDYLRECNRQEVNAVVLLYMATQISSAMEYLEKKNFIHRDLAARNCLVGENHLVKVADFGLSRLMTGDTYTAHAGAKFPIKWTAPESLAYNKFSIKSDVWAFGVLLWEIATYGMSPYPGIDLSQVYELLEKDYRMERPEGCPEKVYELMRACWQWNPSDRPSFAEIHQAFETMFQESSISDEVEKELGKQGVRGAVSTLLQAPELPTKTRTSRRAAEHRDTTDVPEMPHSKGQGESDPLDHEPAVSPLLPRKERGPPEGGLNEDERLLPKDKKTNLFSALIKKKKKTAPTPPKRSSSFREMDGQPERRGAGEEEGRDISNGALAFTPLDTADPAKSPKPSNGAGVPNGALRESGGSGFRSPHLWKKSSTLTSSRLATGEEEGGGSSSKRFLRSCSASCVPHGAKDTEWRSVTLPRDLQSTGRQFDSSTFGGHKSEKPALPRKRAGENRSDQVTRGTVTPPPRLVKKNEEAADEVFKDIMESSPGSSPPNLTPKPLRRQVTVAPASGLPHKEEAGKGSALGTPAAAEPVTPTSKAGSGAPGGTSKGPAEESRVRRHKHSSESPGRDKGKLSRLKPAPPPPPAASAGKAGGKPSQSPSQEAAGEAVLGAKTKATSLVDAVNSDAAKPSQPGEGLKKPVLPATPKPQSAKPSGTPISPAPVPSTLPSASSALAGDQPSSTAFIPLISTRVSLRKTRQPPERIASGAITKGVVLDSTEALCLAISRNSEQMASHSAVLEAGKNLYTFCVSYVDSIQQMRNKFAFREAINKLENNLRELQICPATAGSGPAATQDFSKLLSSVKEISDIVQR
# [20] = inhibitors of Cryptococcus chitosan production, flow cytometry, Cibacron Brilliant Red staining (AID 1347148); conditions: Cryptococcus neoformans chitosan, stronger effect = lower value; at 10 µM unless noted;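 note: compound exposure lasted three days at 37 degrees C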
# [21] = measured here: combination with BGB IC40, at 0.05 µM
# [22] = measured here: combination with cisplatin, at 0.5 µM
# [23] = measured here: combination with cisplatin, at 5 µM
# [24] = measured here: combination with BGB at IC20, at 0.5 µM
# [25] = measured here: combination with cisplatin at IC20, at 0.5 µM
# [26] = measured here: combo with BGB at IC20, at 0.5 µM
# [27] = measured here: combo with cisplatin at IC20, at 0.5 µM
# [28] = measured here: inhibition with BGB combination, at 0.05 µM
# [29] = measured here: inhibition with cisplatin combination, at 0.05 µM
# [30] = BGB combination, concentration series, at 5 µM
# [31] = cisplatin combination, concentration series, at 5 µM
# [32] = measured here: combo with BGB IC20, at 0.5 µM
# [33] = measured here: combo with cisplatin IC20, at 0.5 µM
# [34] = measured here: with BGB IC20 combination, at 0.5 µM
# [35] = measured here: with cisplatin IC20 combination, at 0.5 µM
smiles,measurement,setting,value
O=C(/C=C/c1cccc(S(=O)(=O)Nc2ccccc2)c1)NO,inhibition,[1]; at 0.5 µM,31.6% (inactive)
same,inhibition,[1]; [21],-40%
same,inhibition,[1]; [22],39.8%
same,inhibition,[1]; [23],99.9%
same,inhibition,[2]; at 0.5 µM,-17% (inactive)
same,inhibition,[2]; [24],-63.8%
same,inhibition,[2]; [25],6.33%
same,inhibition,[3]; at 0.5 µM,86.6% (active)
same,inhibition,[3]; [26],88.4%
same,inhibition,[3]; [27],99%
same,inhibition,[4]; at 0.5 µM,41% (inactive)
same,inhibition,[4]; [28],-3.28%
same,inhibition,[4]; [29],9.18%
same,inhibition,[5]; at 0.5 µM,37.4% (inactive)
same,inhibition,[5]; [22],58.7%
same,inhibition,[5]; [23],105%
same,inhibition,[6]; [30],99.6%
same,inhibition,[6]; at 0.5 µM,41.8% (inactive)
same,inhibition,[6]; [31],120%
same,inhibition,[7]; at 0.5 µM,31.9% (inactive)
same,inhibition,[7]; [32],38.1%
same,inhibition,[7]; [33],9.25%
same,inhibition,[8]; at 0.5 µM,90.5% (active)
same,inhibition,[8]; [34],88.7%
same,inhibition,[8]; [35],91.2%
same,inhibition,"[8]; single agent, at 0.05 µM",-2.13%
same,inhibition,"[8]; single agent, at 5 µM",85.5%
CC(=O)O[C@H]1C[C@@H]2CC[C@@H]3[C@H](CC[C@@]4(C)[C@H]3C[C@H]([N+]3(C)CCCCC3)[C@@H]4OC(C)=O)[C@@]2(C)C[C@@H]1[N+]1(C)CCCCC1,period change,[9],-0.015 h (inactive)
same,survival,[10],6.75 (inactive)
same,parasite load remaining,[11],119% (inactive) and 39.7% (inactive)
same,viability,[11],75.7% and 111%
same,inhibition,[12],1% (inactive)
same,fluorescence ratio (interference),[13],1 (inactive)
same,outcome,[14],inactive
same,remaining NAD,[15],10 nM (inactive)
same,luciferase signal,[16],40 AU (inactive)
same,z-score,[17],0.28 (inactive) and 0.73 (inactive)
Oc1cccc(-c2nc(N3CCOCC3)c3oc4ncccc4c3n2)c1,parasite load remaining,[11],45.4% (inactive)
same,viability,[11],89.8%
same,liver cell % of control,[18],88.7% and 86.7% and 100%
same,parasite % of control,[18],326% (inactive) and 309% (inactive) and 81.9% (inactive)
same,outcome,[19],inactive
O=C1c2ccccc2-[n+]2ccc3c([nH]c4ccccc43)c21,parasite load remaining,[11],1.89% (inactive)
same,viability,[11],32.8%
CCCNC(=O)[C@H]1O[C@@H]1C(=O)N[C@H](C(=O)N1CCC[C@H]1C(=O)OC)C(C)CC (stereo partly specified),fold fluorescence,[20],3.89 [at 125.8 µM] (inactive)
CC(C)(O)c1cc2nc(-c3cnc(N)nc3)nc(N3CCOCC3)c2s1,liver cell % of control,[18],68.4% and 67.7% and 82.5%
same,parasite % of control,[18],539% (inactive) and 545% (inactive) and 563% (inactive)
O=C(/C=C/c1ccc(CN(CCO)CCc2c[nH]c3ccccc23)cc1)NO,inhibition,[1]; at 0.5 µM,88.5% (active)
same,inhibition,[1]; [21],0.114%
same,inhibition,[1]; [22],107%
same,inhibition,[1]; [23],101%
same,inhibition,[2]; at 0.5 µM,80.2% (active)
same,inhibition,[2]; [24],80.4%
same,inhibition,[2]; [25],75.9%
same,inhibition,[3]; at 0.5 µM,99.8% (active)
same,inhibition,[3]; [26],99.8%
same,inhibition,[3]; [27],100%
same,inhibition,[4]; at 0.5 µM,88.8% (active)
same,inhibition,[4]; [28],9.36%
same,inhibition,[4]; [29],34.8%
same,inhibition,[5]; at 0.5 µM,87.1% (active)
same,inhibition,[5]; [22],99.3%
same,inhibition,[5]; [23],107%
same,inhibition,[6]; [30],126%
same,inhibition,[6]; at 0.5 µM,95.2% (active)
same,inhibition,[6]; [31],130%
same,inhibition,[7]; at 0.5 µM,95.2% (active)
same,inhibition,[7]; [32],92%
same,inhibition,[7]; [33],97.1%
same,inhibition,[8]; at 0.5 µM,87.1% (active)
same,inhibition,[8]; [34],82.2%
same,inhibition,[8]; [35],89.4%
same,inhibition,"[8]; single agent, at 0.05 µM",86.9%
same,inhibition,"[8]; single agent, at 5 µM",94.5%
Cc1ccc(C(=O)Nc2cccc(C(F)(F)F)c2)cc1-c1ccc2nc(NCCN3CCOCC3)ncc2c1,liver cell % of control,[18],51.5% and 76.3% and 85.2%
same,parasite % of control,[18],60.4% (inactive) and 252% (inactive) and 87.5% (inactive)
